Experimental findings from PubChem BioAssay AID1851 (National Center for Advancing Translational Sciences (NCATS), 2009) are described below.

Each structure is given as a SMILES string. Screen size: about 16,000 compounds; about 5,100 (32%) were called active. Another 25% or so got no clear call; they are omitted. Some of the results follow. Some compounds were tested as several samples or in several runs, with calls that do not always agree. Unmarked numbers belong to inactive results. The call rests on the fitted dose curve; in most records, active means well fitted curve in the direction sought with a large enough effect; inconclusive means small, poorly fitted or top-dose-only effect, or effect the other way; inactive means no such curve, though single readings can be large or run the other way.
On the % scale 0 is the no-effect control and ±100 the full control effect.

The target of this experiment is Cytochrome P450 3A4 (Homo sapiens) (UniProt P08684). The experiment can be described thus: Cytochrome panel assay with activity outcomes. The note with it: recombinant CYP, pro-luciferin dealkylation, luminescence, p450-cyp3a4; series mostly up to 57.1 µM.
Chain of Cytochrome P450 3A4 (Homo sapiens) (P08684 whole entry, looked up): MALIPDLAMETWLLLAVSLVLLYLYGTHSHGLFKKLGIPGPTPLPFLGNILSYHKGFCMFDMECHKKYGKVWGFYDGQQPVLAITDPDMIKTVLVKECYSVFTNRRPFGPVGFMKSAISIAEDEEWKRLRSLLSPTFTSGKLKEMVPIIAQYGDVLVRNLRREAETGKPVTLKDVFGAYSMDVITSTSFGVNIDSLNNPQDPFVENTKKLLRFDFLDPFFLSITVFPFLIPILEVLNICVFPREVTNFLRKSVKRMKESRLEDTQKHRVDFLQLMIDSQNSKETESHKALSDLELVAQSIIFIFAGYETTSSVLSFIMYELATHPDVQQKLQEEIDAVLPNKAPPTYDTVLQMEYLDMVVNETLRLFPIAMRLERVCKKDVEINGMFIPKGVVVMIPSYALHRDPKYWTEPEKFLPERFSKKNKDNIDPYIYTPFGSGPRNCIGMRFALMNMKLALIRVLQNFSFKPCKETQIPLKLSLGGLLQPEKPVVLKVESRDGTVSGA
One may read the AC50 as the midpoint of the concentration-response curve, whichever way the signal moves. In the case of `CCOC(=O)c1sc2c(c1C)c(=O)c(C(=O)OCC)cn2CC`, the AC50 entry was “inactive”.
Still for that read-out and setting: in the case of `N#CCCn1c(=O)c(CCc2ccccc2)nc2cnc(Oc3ccccc3)nc21` it was 2.51 µM (active).
On the same count and under the same terms, the value for `CC1CCOC2(O1)C(=O)N(CN1CCN(c3ccccc3F)CC1)c1ccccc12` (centres undefined) was “inactive”; that for `CN1CCCC[C@@H]1CCN1c2ccccc2Sc2ccc(S(C)=O)cc21` (some centres undefined) was “inactive”; that for `O=C(/C=C/c1cccc(Cl)c1)Nc1ccncc1` was 0.178 µM (active).
Still for that read-out and setting: the value for `O=C(Nc1ccccc1N1CCN(C(=O)c2ccc(Cl)cc2)CC1)c1cc(Br)ccc1Cl` was 3.98 µM (active); that for `OC(COCC1COc2ccccc2O1)CN1CCN(c2ccccc2F)CC1` (centres undefined) was “inactive”; that for `CC(C)CC(=O)N1CCN(Cc2cccc(F)c2)CC1` was “inactive”.
Turning to `C[C@@H](C(=O)O)c1ccc(C(=O)c2cccs2)cc1`, the AC50 entry is “inactive”.
Still for that read-out and setting: the value for `COc1cc(-c2nc3ccccn3c2/N=C/c2ccccc2)ccc1O` was 7.08 µM (active).
On to `Cc1ccc(S(=O)(=O)N[C@H]2COC(=O)C/C=C\[C@@H](C)COC(=O)C/C=C\[C@@H]2C)cc1`, for which the AC50 was 3.16 µM (active) and the activity, negative = inhibition is -13.2% [at 11.4 µM].
On to `C=CCNC(=O)/C(=C\C=C\c1ccccc1)NC(=O)c1ccc(OCCCC)cc1`, for which the AC50 was 8.91 µM (active).
With `CC(C)=CCC/C(C)=C/CO/N=C1/C[C@@H](O)[C@@H](O)[C@@H]2[C@@H]3C(=O)N(C(C)(C)C)C(=O)[C@H]3CC[C@H]12`, the activity, negative = inhibition was -7.78% [at 11.4 µM].
The same measure, in the same setting: in the case of `CCOC(=O)N1CCN(C(=O)c2ccc(Cl)c(S(=O)(=O)N3CCOCC3)c2)CC1` it was -3.04% [at 2.29 µM]; in that of `COC(=O)\C(C(C)=O)=C(/C=C/C=C/C=C/N(C)C)N(C)C`, 1.83% [at 2.29 µM].
Regarding `Cc1noc(C)c1C(=O)N1CCC[C@@]2(CCN(Cc3nccs3)C2)C1`, the half-maximal activity concentration (AC50) is 15.8 µM (active).
The same measure, in the same setting: the value for `CCOc1ccccc1Nc1nc(-c2sc(NC(=O)c3ccccc3)nc2C)cs1` was 7.94 µM (active).
For the molecule `CC(=O)Nc1c2c3c(cccc3n(C)c1=O)C(=O)c1ccccc1-2`, the AC50 was 17.8 µM (active).
On the same count and under the same terms, the value for `CCN(CC)S(=O)(=O)c1cc(C(=O)Nc2ccncc2)ccc1Cl` was 1 µM (active); that for `O=C(Cc1ccccc1)N/N=C\c1ccc(Br)o1` was “inactive”; that for `O=C(NC1CCCC1)c1cnn2c(C(F)(F)F)cc(-c3ccco3)nc12` was 14.1 µM (active).
The same measure, in the same setting: in the case of `Cc1cccc(CNc2ccnc(-c3ccc(C(=O)N(C)C)cc3)n2)c1` it was 3.16 µM (active); in that of `Cn1c(=O)c2c(n(Cc3ccccc3)c1=O)NC(=O)C2CC(=O)NCc1cccc(Cl)c1` (centres undefined), 6.31 µM (active).
The same measure, in the same setting: the value for `C[C@@H](CN1c2ccccc2Sc2ccccc21)N(C)C` was “inactive”.
Regarding `C[C@@H]1CCN=C(N)S1`, the AC50 result was “inactive”.
With `N[C@@H](Cc1cccc([N+](=O)[O-])c1)C(=O)O`, the activity, negative = inhibition was -9.82% [at 11.4 µM].
Consider `C[C@]12C=CC(=O)C=C1CC[C@@H]1[C@H]3C[C@@H](O)[C@](O)(C(=O)CO)[C@@]3(C)C[C@H](O)[C@]12F`, for which the activity, negative = inhibition is -2.5% [at 25.6 µM].
As to `C[C@@H]1O[C@@H](O)[C@@H](O)[C@H](O)[C@H]1O`, the activity, negative = inhibition is -3.34% [at 11.4 µM].
As to `O=C1c2ccccc2-c2ccc(N(Cc3ccc(Br)cc3)Cc3ccc(Br)cc3)cc21`, the activity, negative = inhibition was 3.02% [at 11.4 µM].
With `CC(C)C12CC[C@@]3(CC[C@H]4[C@@](C)(CCC[C@]4(C)C(=O)O)[C@@H]3C1)[C@@H](CN)C2`, the activity, negative = inhibition was -9.26% [at 11.4 µM].
The same measure, in the same setting: in the case of `CC1CCc2c(C(=O)Nc3nccs3)csc2C1` (centres undefined) it was -19.8% [at 11.4 µM].
On to `Cc1nnc(S(=O)(=O)c2ccc(N=Nc3c(N)nc(N)nc3N)cc2)s1`, for which the activity, negative = inhibition was 4.76% [at 11.4 µM].
Still for that read-out and setting: in the case of `CO[C@H]1COC(=O)C/C=C\[C@H](C)COC(=O)[C@@H](C)NC(=O)C/C=C\[C@@H]1C` it was -29.4% [at 11.4 µM]; in that of `OC[C@@H]1O[C@@H](N2CCN([C@@H]3O[C@@H](CO)[C@@H](O)[C@H](O)[C@H]3O)CC2)[C@@H](O)[C@H](O)[C@H]1O`, 2.3% [at 11.4 µM]; in that of `C/C=C\C1=C(CO)C(=O)C2O[C@]2(CC=C(C)C)C1=O` (some centres undefined), -13.4% [at 11.4 µM].
Turning to `O=C(O)/C=C\c1ccc(O)c(O)c1`, the activity, negative = inhibition was -6.21% [at 25.6 µM].
On to `Cc1ccc(S(=O)(=O)N[C@H]2COC(=O)CC=C[C@@H](C)[C@H]3C=C[C@H](O)[C@@H](COC(=O)CC=C[C@H]2C)O3)cc1`, for which the AC50 is 3.16 µM (active) and the activity, negative = inhibition is -9.33% [at 11.4 µM].
On the same counts, the results for `Cc1ccc(S(=O)(=O)N[C@H]2COC(=O)[C@@H](Cc3ccccc3)NC(=O)[C@@H](C)COC(=O)C/C=C\[C@@H]2C)cc1` are 3.98 µM (active) and -7.89% [at 11.4 µM].
Take `CC(C)CC(=O)Nc1ccc2c(c1)oc1ccccc12`: the AC50 result is “inactive”.
As to `Cc1cnc(CNc2nc(-c3ccc(N(C)C)cc3)nc3ccccc23)cn1`, the concentration at half-maximal activity (AC50) is 5.01 µM (active).
Same read-out and setting: in the case of `Cc1oc(-c2ccccc2F)nc1CSCC(=O)NCc1ccc2c(c1)OCO2` it was 1 µM (active).
For `Cn1cccc1C(=O)N1CCC[C@@]2(CCN(Cc3ccc(C#N)cc3)C2)C1`, the concentration at half-maximal activity (AC50) was 12.6 µM (active).
Regarding `COC(=O)[C@@]1(Cc2ccccc2)[C@H]2c3cc(C(=O)N(C)C)n(Cc4ccsc4Br)c3C[C@H]2CN1C(=O)c1ccccc1`, the half-maximal activity concentration (AC50) was 1.58 µM (active).
Take `CCSC(=N)N`: the AC50 result is “inactive”.
Same read-out and setting: in the case of `C/C(=N\OC(=O)c1ccccc1F)c1nccs1` it was “inactive”.
The same measure, in the same setting: in the case of `CCc1nc(SCC(=O)c2ccc(Cl)s2)c2oc3ccccc3c2n1` it was 7.94 µM (active); in that of `COc1cccc(Cn2c(=O)c(-c3ccc(F)cc3)nc3cnc(N4CCNCC4)nc32)c1`, 15.8 µM (active).
On the same count and under the same terms, the value for `O=C(c1cc(C(F)(F)F)cc(C(F)(F)F)c1)N1CCC[C@@]2(CCN(c3ccncc3)C2)C1` was 6.31 µM (active); that for `O=C(OCc1ccc(Cl)cc1Cl)c1cccnc1Cl` was “inactive”.
As to `O=C(O)[C@H]1C[C@H](C(=O)O)N1`, the AC50 result was “inactive”.
The same measure, in the same setting: in the case of `COc1cc(C(=O)NCCC(=O)NCc2ccc3c(c2)OCO3)cc(OC)c1OC` it was 0.447 µM (active).
